Assay results published in PubChem BioAssay AID1851 (National Center for Advancing Translational Sciences (NCATS), 2009).
Where “and” joins values, the source holds several entries; their conditions need not be identical. Identical values can stand only once. In all, about 16,000 compounds went through this assay and about 4,000 (25%) were called active. Not shown: some 26% with an inconclusive outcome. Only a sample is shown. Values without a mark were called inactive. The call rests on the fitted dose curve; in most records, active means well fitted curve in the direction sought with a large enough effect; inconclusive means small, poorly fitted or top-dose-only effect, or effect the other way; inactive means no such curve, though single readings can be large or run the other way.

Target: Cytochrome P450 2C9 (Homo sapiens) (UniProt P11712)
Sequence (P11712 whole entry, looked up): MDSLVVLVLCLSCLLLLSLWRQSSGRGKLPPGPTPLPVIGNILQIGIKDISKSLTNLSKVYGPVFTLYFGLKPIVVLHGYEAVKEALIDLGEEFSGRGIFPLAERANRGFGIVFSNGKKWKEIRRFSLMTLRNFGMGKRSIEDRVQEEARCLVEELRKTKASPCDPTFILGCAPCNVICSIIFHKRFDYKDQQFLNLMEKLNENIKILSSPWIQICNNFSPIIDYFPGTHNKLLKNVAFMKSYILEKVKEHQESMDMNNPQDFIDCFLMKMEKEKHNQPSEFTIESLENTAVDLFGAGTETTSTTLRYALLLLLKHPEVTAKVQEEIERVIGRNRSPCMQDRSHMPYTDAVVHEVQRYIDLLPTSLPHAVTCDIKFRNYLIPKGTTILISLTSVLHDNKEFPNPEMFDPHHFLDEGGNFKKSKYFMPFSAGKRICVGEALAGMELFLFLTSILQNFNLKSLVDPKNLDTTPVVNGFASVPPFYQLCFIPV
Assay: Cytochrome panel assay with activity outcomes
Conditions: recombinant CYP, pro-luciferin dealkylation, luminescence, p450-cyp2c9; series mostly up to 57.1 µM; activity, negative = inhibition: at the top concentration
On the % scale 0 is the no-effect control and ±100 the full control effect.

With CC(C)NC1(C(N)=O)CCN(Cc2ccccc2)CC1 as the compound, how does the activity, negative = inhibition read?
The activity, negative = inhibition was -5.53% [at 11.4 µM].

For O=S(=O)(c1cccc2nsnc12)N1CCCC1, which AC50 is on record?
The AC50 was 3.55 µM (active).

How did the “activity, negative = inhibition” value turn out when CC(C)NC(=O)N1CC[C@@]2(CCCN(C(=O)c3csnn3)C2)C1 was run?
The value was 19%.

Which AC50 does the source give for CC(=O)Nc1c(S(=O)(=O)c2ccccc2)c2nc3ccccc3nc2n1Cc1ccccc1 here?
The AC50 was 8.91 µM (active).

How did the activity, negative = inhibition turn out when Cc1cccc(CNc2cc(-c3ccccc3CN(C)C)ncn2)c1 was run?
The activity, negative = inhibition was -2.61% [at 2.29 µM].

With CCN(CC)C(=O)C1CCCN(c2ccc([N+](=O)[O-])cc2/C=N/NC(=O)c2ccc([N+](=O)[O-])cc2)C1 (centres undefined) as the compound, how does the AC50 read?
Its AC50 is 12.6 µM (active).

How did the AC50 turn out when COc1ccc(CCC(C)Nc2cccc(F)c2)cc1 (centres undefined) was run?
The AC50 was 12.6 µM (active).

With O=C(O)C1CCCN1C(=O)OCc1ccccc1 (centres undefined) as the compound, how does the AC50 read?
The AC50 was “inactive”.

COc1ccc(C(=O)N2CCC3(CCN(Cc4ccccc4OC)CC3)CC2)cc1 was tested. Which “activity, negative = inhibition” value did it give?
The value was 11.6%.

For N[C@@H](Cc1cnc[nH]1)C(=O)O, which “activity, negative = inhibition” value is on record?
The value was 22.8%.

Which “activity, negative = inhibition” value does the source give for COc1ccc(S(=O)(=O)N2CCN(CC(=O)Nc3cc(OC)cc(OC)c3)CC2)cc1 here?
The value was 19.8%.

How did the “activity, negative = inhibition” value turn out when CCCCCCCCC(=O)N/N=C/c1ccccn1 was run?
Its value is -23.2%.

With COc1ccc(Oc2ncc3nc(CCc4ccccc4)c(=O)n(C4CC4)c3n2)cc1 as the compound, how does the AC50 read?
The AC50 was 12.6 µM (active).

Which AC50 does the source give for CN(C1CCCCC1)S(=O)(=O)c1ccc(NC(=S)NC(=O)c2cccs2)cc1 here?
The AC50 was 0.891 µM (active).

For COc1cccc2c1C(=O)c1c(O)c3c(c(O)c1C2=O)C[C@@](O)(C(=O)CO)C[C@H]3O[C@H]1C[C@@H](N)[C@H](O)[C@@H](C)O1.[W], which “activity, negative = inhibition” value is on record?
Its value is 3.88% [at 11.4 µM].

How did the activity, negative = inhibition turn out when CO/N=C(\C)CCN1CCCCc2nc(C)c(C)cc21 was run?
The activity, negative = inhibition was 8.57% [at 11.4 µM].

How did the “activity, negative = inhibition” value turn out when Cn1c(CNS(=O)(=O)c2ccc(F)cc2)n[nH]c1=S was run?
Its value is -10.4%.

COc1cccc(C2=NOC(C(=O)NCc3ccccc3)C2)c1 (centres undefined) was tested. Which AC50 did it give?
The AC50 was “inactive”.

CCNc1ncc2nc(-c3cc(F)cc(F)c3)c(=O)n(Cc3cccs3)c2n1 was tested. Which “activity, negative = inhibition” value did it give?
The value was 25.7%.

With CCN1C(=O)[C@H]2[C@H]3[C@H](O)[C@H](O)C/C(=N/NC(=O)OCc4ccccc4)[C@@H]3CC[C@@H]2C1=O as the compound, how does the activity, negative = inhibition read?
Its activity, negative = inhibition is -4.03% [at 11.4 µM].

Which activity, negative = inhibition does the source give for C=C1c2cccc(O)c2C(O)=C2C(=O)[C@@]3(O)C(O)=C(C(N)=O)C(=O)[C@@H](N(C)C)[C@@H]3[C@@H](O)[C@H]12 here?
The activity, negative = inhibition was -17.4% [at 25.6 µM].

For CC(=O)OC[C@@H]1O[C@H](C/C=N\O[C@@H](C)c2cn([C@H](CO)Cc3ccccc3)nn2)C=C[C@@H]1OC(C)=O, which activity, negative = inhibition is on record?
Its activity, negative = inhibition is 8% [at 11.4 µM] and -8.02% [at 11.4 µM].

O=C(O)[C@@H]1[C@@H](C(=O)Nc2ccccc2)[C@@H]2C=C[C@@H]1O2 was tested. Which activity, negative = inhibition did it give?
Its activity, negative = inhibition is 12.3% [at 11.4 µM].

How did the “activity, negative = inhibition” value turn out when CCN1CCN(c2nn3c(=O)c4ccccc4nc3c3ccccc23)CC1 was run?
Its value is -10.3%.

For COC(=O)c1sc2ccccc2c1-n1cccc1C(=O)C(=O)Nc1ccc(Cl)cc1, which AC50 is on record?
The AC50 was 0.1 µM (active).

With Cn1cc(-c2nc3cnc(N4CCNCC4)nc3n(C)c2=O)c2ccccc21 as the compound, how does the AC50 read?
Its AC50 is 7.94 µM (active).

Which “activity, negative = inhibition” value does the source give for CC(=O)NC1(c2cccc(F)c2)CCN(CC(=O)NC2CCCCC2)CC1 here?
The value was -16.3%.

With Cc1sc(NC(=O)c2ccco2)c(C(c2cccnc2)N2CCCC2)c1C (centres undefined) as the compound, how does the AC50 read?
Its AC50 is 2.51 µM (active).

How did the activity, negative = inhibition turn out when Cc1ccccc1-c1ccc2ncnc(NC3CC3)c2c1 was run?
The activity, negative = inhibition was 19.9% [at 2.29 µM].

With CC(=O)NCCNc1ncnc2ccc(-c3ccccc3C(F)(F)F)cc12 as the compound, how does the activity, negative = inhibition read?
The activity, negative = inhibition was 5.92% [at 2.29 µM].

How did the AC50 turn out when Cc1ccc(NC(=O)N(Cc2ccco2)C(C)c2ccco2)cc1C (centres undefined) was run?
Its AC50 is 12.6 µM (active).

CC1=C/C(=C(/c2ccc(O)c(C)c2)c2ccccc2C(=O)O)C=CC1=O was tested. Which AC50 did it give?
The AC50 was 0.01 µM (active).

Which “activity, negative = inhibition” value does the source give for CN(C)[C@@H]1C(=O)C(C(N)=O)=C(O)[C@]2(O)C(=O)C3=C(O)c4c(O)ccc(Cl)c4[C@H](O)[C@H]3C[C@@H]12 here?
Its value is -18.6%.

With Cc1cc2nc(C3CCCN(C(=S)Nc4ccccc4)C3)[nH]c2cc1C (centres undefined) as the compound, how does the “activity, negative = inhibition” value read?
The value was -19%.

Which AC50 does the source give for Cc1ccc(NC(=O)Nc2ncccc2C)cc1 here?
Its AC50 is 28.2 µM (active).

For CCOC(=O)C1CCN(C(=O)c2ccccc2NC(C)=O)CC1, which “activity, negative = inhibition” value is on record?
The value was -13.2%.

Clc1ccccc1-c1nc(NCc2cccnc2)c2ccccc2n1 was tested. Which “activity, negative = inhibition” value did it give?
Its value is -14.1% [at 2.29 µM].

Which AC50 does the source give for COC(=O)c1sc2ncccc2c1OCc1c(Cl)cccc1Cl here?
The AC50 was 1.78 µM (active).

How did the AC50 turn out when CCCC1C(=O)N(c2ccccc2)C1c1ccccc1 (centres undefined) was run?
The AC50 was 10 µM (active).

Which “activity, negative = inhibition” value does the source give for C[C@H](NC[C@H](O)CP(=O)(O)CC1CCCCC1)c1ccc(Cl)c(Cl)c1 here?
Its value is 5.16%.

How did the “activity, negative = inhibition” value turn out when CCOC(=O)C1C(=O)NC(C)C1c1ccccc1 (centres undefined) was run?
The value was -20.7%.

Cc1[nH]c(N)nc(=S)c1CCCNc1ccccc1 was tested. Which “activity, negative = inhibition” value did it give?
Its value is -9.42% [at 11.4 µM].

Which AC50 does the source give for CCCCC1(C)NC(=O)c2c(C)sc(C(=O)OCC)c2N1 (centres undefined) here?
Its AC50 is 0.282 µM (active).

CN1CCN(c2ccc([N+](=O)[O-])cc2C(=O)N2CCOCC2)CC1 was tested. Which “activity, negative = inhibition” value did it give?
Its value is 14.2%.

How did the AC50 turn out when O=C(CC1CCCCC1)N1CCC(c2nc(-c3ccc(S(=O)(=O)N4CCCC4)cc3)no2)CC1 was run?
Its AC50 is 7.94 µM (active).

With CC1(C)O[C@H]2[C@@H](c3[nH]nc4c(=O)[nH]c(=O)[nH]c34)OC[C@H]2O1 as the compound, how does the “activity, negative = inhibition” value read?
Its value is 5.4% [at 11.4 µM].

With c1ccc2c(c1)nnn2CN1CCOCC1 as the compound, how does the activity, negative = inhibition read?
Its activity, negative = inhibition is 15.8% [at 11.4 µM].

With CC(C)CCNC1=NCCCCC1 as the compound, how does the “activity, negative = inhibition” value read?
Its value is 3.84%.

For COC(=O)C1=C(C)[C@@H](O)[C@@H](C)[C@H](c2c(OC)c(OC)c(C)c(OC)c2OC)O1, which activity, negative = inhibition is on record?
Its activity, negative = inhibition is -3.08% [at 11.4 µM].
